The other results are listed elsewhere or left out. Inconclusive results are not listed. Activity calls are given as the source filed them. Calls come from the whole dose curve; as a rule, active = well fitted inhibition curve with a large enough effect; inconclusive = small, poorly fitted or top-dose-only effect; inactive = no such curve, though single readings can be large or run the other way.
Biological target: Isocitrate dehydrogenase [NADP] cytoplasmic (Homo sapiens) (UniProt O75874)
Experiment: qHTS for Inhibitors of mutant isocitrate dehydrogenase 1 (IDH1): Confirmation of Cherrypicks; note: nearly all actives have a fitted effect of over 50% in size
Details: IDH1 R132H enzyme, NADPH diaphorase/resazurin fluorescence
Description: Malignant glioblastomas (WHO grade IV), including primary and secondary glioblastomas, are among the most lethal with a median survival of one year, and unfortunately they are also the most prevalent type of brain tumors. By and large the standard of care of gliomas remains the use of the oral alkylating agent temozolomide and radiotherapy following surgical tumor resection. There is an urgent unmet medical need for novel therapeutics for gliomas. IDH mutations occur in up to 70% of grade II-IV secondary glioblastomas, and IDH1 R132H is the most prevalent mutation. […] Wild-type IDH1 catalyzes the conversion of isocitrate to -ketoglutarate with the concomitant reduction of NADP+ to NADPH. […] Inhibition of the IDH1 R132H enzymatic reaction leads to an increase in the amount of NADPH relative to a DMSO control and a concomitant increase in the fluorescence of the diaphorase/resazurin enzyme product resorufin at 590 nm. […]
Enzyme buffer was dispensed into black, solid 1536-well plates at 3 microL/well in 20 mM Tris buffer, pH 7.5, containing final concentrations of 10 mM MgCl2, 20 mM NaCl, 0.001% Tween20, 0.05% BSA, 2 mM beta-ME and 5.2 nM IDH1 R132H. […] The inherent compound fluorescence was measured at this point at 590 nm on a ViewLux plate reader (Ex 525, Em 598, bodipy filter). […] The %Activity was determined from the corrected fluorescence values. […]
Potency is the fitted concentration of half-maximal effect.

Chain of Isocitrate dehydrogenase [NADP] cytoplasmic (Homo sapiens) (O75874 whole entry R132H, change not shown): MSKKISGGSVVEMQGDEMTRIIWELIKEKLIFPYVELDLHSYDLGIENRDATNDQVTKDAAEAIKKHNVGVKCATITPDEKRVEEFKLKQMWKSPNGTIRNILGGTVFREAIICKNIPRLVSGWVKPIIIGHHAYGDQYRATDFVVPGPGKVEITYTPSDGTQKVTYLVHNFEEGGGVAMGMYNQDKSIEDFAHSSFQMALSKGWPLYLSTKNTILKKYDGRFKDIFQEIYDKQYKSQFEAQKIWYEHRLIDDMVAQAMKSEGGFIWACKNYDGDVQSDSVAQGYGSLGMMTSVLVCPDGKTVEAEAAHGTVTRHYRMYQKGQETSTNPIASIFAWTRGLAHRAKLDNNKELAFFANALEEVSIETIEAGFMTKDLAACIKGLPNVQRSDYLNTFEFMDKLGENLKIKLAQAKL

## CC(C)(C)c1ccc(S(=O)(=O)Nc2ccc(O)c(Sc3nc4ccccc4s3)c2)cc1
  Potency: 15.8 µM (active)
